Screening results deposited in PubChem by National Center for Advancing Translational Sciences (NCATS).
Sampled rows, rich in hits. Any-hit rate of the full collection: about 1.3%.
SARS PLpro yeast = inhibitors of SARS-CoV papain-like protease in yeast; S. cerevisiae expressing SARS-CoV PLpro, growth rescue; Potency, µM (top dose mostly 32.9 µM), actives largely listed as activators; 0.19% of 330,000 active; AID 485353; calls by dose curve; note: nearly all actives have a fitted effect of over 55% in size
AmpC inh no detg = blocks E. coli AmpC beta-lactamase in detergent-free assay; AmpC nitrocefin hydrolysis, absorbance 480 nm, 0.0001% Triton; P00811; Potency, µM (top dose mostly 57.1 µM), actives largely listed as inhibitors; AID 485341; 0.52% of 330,000 active; note: nearly all actives have a fitted effect of over 20% in size
Target sequence (P00811 whole entry, looked up): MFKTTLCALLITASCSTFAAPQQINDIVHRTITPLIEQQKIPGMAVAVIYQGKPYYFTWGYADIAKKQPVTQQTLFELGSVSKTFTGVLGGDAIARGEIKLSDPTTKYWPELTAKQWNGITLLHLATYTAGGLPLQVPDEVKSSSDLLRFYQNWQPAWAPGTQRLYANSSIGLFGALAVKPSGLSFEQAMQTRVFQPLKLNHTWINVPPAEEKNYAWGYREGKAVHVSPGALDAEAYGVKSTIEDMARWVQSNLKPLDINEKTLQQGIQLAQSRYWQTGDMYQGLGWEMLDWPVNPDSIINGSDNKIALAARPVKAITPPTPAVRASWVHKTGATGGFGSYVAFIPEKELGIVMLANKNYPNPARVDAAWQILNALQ
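AmpC (5.3 nM in the dispensed reagent) in 20 mM phosphate pH 7.0 with 0.01% (detergent screen) or 0.0001% Triton X-100 was preincubated with compounds for 15 min at room temperature. Nitrocefin was then added from an 800 uM solution, and hydrolysis was followed at 480 nm.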
AmpC inh detg = inhibitors of E. coli AmpC beta-lactamase with detergent; AmpC hydrolysis of nitrocefin, absorbance 480 nm, 0.01% Triton; Potency, µM (doses to about 114 µM), most hits filed as inhibitors; 0.041% of 370,000 active; note: nearly all actives have a fitted effect of over 25% in size
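AmpC (5.3 nM in the dispensed reagent) in 20 mM phosphate pH 7.0 with 0.01% (detergent screen) or 0.0001% Triton X-100 was preincubated with compounds for 15 min at room temperature. Nitrocefin was then added from an 800 uM solution, and hydrolysis was followed at 480 nm.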
Vaccinia Venus = inhibitors of vaccinia virus (Venus reporter) | Vaccinia virus Venus reporter expression, fluorescence | Potency, µM (top dose mostly 36.5 µM), most hits filed as inhibitors | 0.46% of 330,000 active; calls by dose curve; tested in A549 cells; note: nearly all actives have a fitted effect of over 30% in size
VACV mCherry inh = inhibitors of vaccinia virus infection (mCherry reporter signal). Vaccinia virus mCherry reporter infection, fluorescence. Potency, µM (series often up to 36.5 µM), most hits filed as inhibitors. 0.63% of 310,000 active. AID 720579; calls by dose curve; tested in A549 cells; note: nearly all actives have a fitted effect of over 35% in size
Numbers stand for hits; . = inactive; ? = inconclusive; / = no result shown. Unless noted, calls come from the whole dose curve; as a rule, active = well fitted curve in the direction sought with a large enough effect; inconclusive = small, poorly fitted or top-dose-only effect, or another doubt; inactive = no such curve, though single readings can be large; an effect the other way counts as inactive or inconclusive.

SMILES	SARS PLpro yeast	AmpC inh no detg	AmpC inh detg	Vaccinia Venus	VACV mCherry inh
CCc1ccc2c(c1)C1(C(=O)N2)N2CCCC2C(C(=O)c2ccc3ccccc3c2)C12C(=O)Nc1ccccc12 (configuration not stated)	.	.	.	12.6µM	28.2µM
COC(=O)C1C(=O)c2c([nH]c(C(=O)OC3CCCC3C)c2C)CC1C (configuration not stated)	.	7.08µM	?	.	.
Cc1ccc(S(=O)(=O)c2nc(C)oc2NCc2ccccc2)cc1	.	.	50.1µM	/	/
CCc1nc2cc(C(=O)N(C)CC3CCCN(C)C3)cc(NC(=O)c3ccccc3OC)c2n1C (configuration not stated)	/	/	/	.	.
C/C(=N\Nc1cc(C)nc(-c2ccccc2O)n1)c1ccccc1	.	.	.	.	?
Cc1ccc(-c2c(C#N)c(N)nc3c2CCCCC3)o1	.	.	?	/	/
Cc1ccccc1NC(=O)Nc1cccs1	.	.	.	.	.
N#Cc1ccc(CN2CCN(C(=O)c3cc(Cl)c4c(c3)OCCO4)CC2)cc1	.	.	.	/	/
CCC1CN(CCNC(=O)c2cn3cc(C)ccc3n2)Cc2cc(OC)ccc2O1 (configuration not stated)	/	/	/	.	.
Cc1ccc2c(c1)-c1c(cnn1CC(=O)N(Cc1ccco1)C1CCCCC1)CO2	.	50.1µM	.	.	.
O=C1C=C(N(CCO)Cc2ccccc2)c2ccccc2C1=O	.	.	.	?	11µM
CCc1ccc(NC(=O)c2cnc3scc(C)n3c2=O)cc1	.	35.5µM	?	.	.
COc1ccc(-c2n[nH]c(C)c2-c2cscn2)c(O)c1	.	.	.	.	?
COc1cccc(-c2nnc(NC(=O)CCS(=O)(=O)c3ccc(C)cc3)o2)c1	.	.	.	?	10µM
CC(CNc1ccccc1O)C(=O)O (configuration not stated)	.	.	.	89.1µM	4.47µM
Cc1ccc(S(=O)(=O)NC(CC(=O)N2CCOCC2)c2ccco2)cc1 (configuration not stated)	.	0.14µM	.	.	.
C(C#CCCCCCCCCC[n+]1ccccc1)#CCCCCCCCCC[n+]1ccccc1	/	.	.	10µM	10µM
CCOCCCNC(=O)Cn1cc2c(n1)CCCCC2	.	45µM	?	.	.
COc1ccc(/C=C2/SC(=O)N(CCC(=O)Nc3ccc(C)cc3)C2=O)cc1OC	.	.	.	/	/
CCc1cccc2c(C(=S)N3CCCC3)c[nH]c12	.	.	.	/	/
COc1cc(CNc2ccc3[nH]c(=O)[nH]c3c2)cc(Cl)c1OCc1ccccc1F	/	/	.	.	?
[O-][n+]1c2c(c3c4non(O)c4ccc31)CCCC2	.	10µM	.	.	.
O=C(NCC1CCCN1S(=O)(=O)c1cccs1)C(=O)Nc1ccc(F)cc1 (configuration not stated)	.	28.2µM	?	.	.
CSc1ncnc2c1ncn2C1OC(CO)C(O)C1O (configuration not stated)	/	/	/	.	.
OC1(c2cccnc2)CCN(Cc2ccc3c(c2)CN(Cc2ccc(F)c(F)c2)CCO3)CC1	/	/	/	.	.
SMILES	SARS PLpro yeast	AmpC inh no detg	AmpC inh detg	Vaccinia Venus	VACV mCherry inh
COc1ccc2ccccc2c1/C=N\NC(=O)c1ccc(C)s1	.	11.2µM	.	.	.
NS(=O)(=O)c1ccc(NC(=O)COC(=O)c2cn(-c3ccccc3)nc2-c2ccc(F)cc2)cc1	.	13µM	.	?	.
C[C@@H]1CCCCO[C@H](CN(C)Cc2ccc(C(F)(F)F)cc2)[C@H](C)CN([C@@H](C)CO)C(=O)c2cc(NC(=O)Cc3ccccc3)ccc2O1	/	/	/	11µM	?
Cc1c(C)n(CC(O)CSc2ccccc2)c2ccccc12 (configuration not stated)	/	/	/	.	.
CCCCC(=O)NC(c1ccc(C(C)C)cc1)c1ccc2cccnc2c1O (configuration not stated)	7.08µM	.	.	/	/
O=C(NCc1nnc2n1CCN(Cc1cc3c(cc1Cl)OCO3)CC2)C1CCOC1 (configuration not stated)	/	/	/	.	.
C/C(=N\Nc1nc(-c2ccc(C)cc2C)cs1)c1cc2ccccc2oc1=O	.	20µM	?	.	.
N#CC1=C(SCC(=O)NC23CC4CC(CC(C4)C2)C3)NC(=O)C(C#N)C12CCCCC2 (configuration not stated)	.	.	.	13µM	10µM
Cc1cccc(C(=O)N[C@H]2CC[C@@H](n3cc(C(=O)N4CCCC4)nn3)CC2)c1	/	/	/	.	.
CC1=CC(O)C(O)C2(C)C1CC1OC(=O)C(O)C3C(C)C(O)C4(O)OCC13C42 (configuration not stated)	/	/	/	7.94µM	?
COc1ccc(-c2cccc3c2OC(CNC(=O)c2ccccc2-n2cccn2)C3)nn1 (configuration not stated)	/	/	/	.	.
CCc1cccc2c(C(O)c3c[nH]c4ccccc34)c[nH]c12 (configuration not stated)	/	/	/	.	.
O=C(O)c1cccc(NS(=O)(=O)c2ccc3c(c2)C(=O)c2ccccc2C3=O)c1	.	.	.	/	/
COc1cccc(Nc2nc3ccccc3c(=O)[nH]2)c1	.	10µM	.	.	.
COc1ccc(NC(=O)C(=O)NNC(=O)c2cccs2)cc1	.	.	.	.	.
O=C(Nc1cccc(NC(=O)c2ccco2)c1)c1ccc2c(c1)OCO2	.	11µM	.	/	/
Cc1cnc2c(C)ccc(C)c2c1/C=C/c1ccc(N(C)C)cc1	/	/	/	.	.
O=C1C(=Cc2ccc(Cl)cc2)Cc2ccccc21	/	/	/	.	.
Cc1ccc([C@H]2C[C@H](O)[C@@H](n3cc(C4CC4)nn3)CN2Cc2cccs2)cc1	/	/	/	11.2µM	?
C=CC1=C(C)C2=CC3=NC(=C(CC(=O)[O-])C4=NC(=C(C)C4=C([O-])[O-])C=c4[n-]c(c(C)c4CC)=CC1=N2)C(CCC(=O)[O-])C3C.[Cu+2].[Na+].[Na+].[Na+] (configuration not stated)	/	/	/	.	.
COCc1c(C(=O)N2CCN(c3ccccc3O)CC2)cnn1-c1nccc(-c2cccs2)n1	/	/	/	.	.
O=C(CCS(=O)(=O)c1ccc(F)cc1)Nc1nc(-c2ccccn2)cs1	.	.	.	/	/
CC1(C)CC(=O)C2=C(C1)NC1=C(C(=O)c3ccccc31)C2c1ccc(O)cc1 (configuration not stated)	.	.	.	11µM	?
CCN(CCO)c1ccc(Nc2cc(-c3ccc(-c4ccccc4)cc3)ncn2)cc1	/	/	/	.	31.6µM
Nc1ncnc2c1ncn2[C@@H]1O[C@H](CO)[C@@H](O)[C@@H]1O	/	/	/	.	?
COc1ccc(NC(=O)C(Cl)=C(Cl)Cl)cn1	.	.	?	.	.
COC(=O)[C@@H]1CCCN1C(=O)c1cnn(-c2nccc(-c3cc(C)sc3C)n2)c1C1CC1	/	/	/	.	.
CC1OC(OC2C(O)CC(OC3C(O)CC(OC4CCC5(C)C(CCC6C5CCC5(C)C(C7=CC(=O)OC7)C(O)CC65O)C4)OC3C)OC2C)CC(O)C1O (configuration not stated)	/	/	/	0.32µM	/
C[C@@H]1C=CC(=O)O[C@@H]1c1ccc(C(F)(F)F)cc1	.	.	?	/	/
